Consider 29 molecules from PubChem BioAssay (NCI).

Compounds without any hit were thinned out: in the full panel of roughly 83,000, 20% have a hit.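 A percent growth of 40 corresponds to 60% growth inhibition; 0 means no net growth; -100 means all cells died. Active threshold: below 10.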 Unmarked numbers belong to inactive results. Active and inactive are the calls of the source.

Holding throughout (experiment): NCI-60 one-dose screen, 48 h (100 = growth as untreated, 0 = no growth, -100 = all killed)
Holding throughout (conditions): 10 µM unless noted

Assay [1] relates to HCT-15 colon.
In assay [2] the test system is HT29 colon.
In assay [3] the test system is SNB-19 CNS.
Assay [4] has as its system U251 CNS.
Assay [5] relates to PC-3 prostate.
Assay [6] concerns UACC-62 melanoma.
Assay [7] deals with LOX IMVI melanoma.
The subject of assay [8] is SK-MEL-28 melanoma.
Assay [9] relates to SK-MEL-5 melanoma.
In assay [10] the test system is SNB-75 CNS.

Take `Cn1c2ccc(Cl)cc2c2nn(C(=O)c3ccccc3)c(=O)nc21`: the growth in assay [1] was 96.7%; in assay [2], 108%; in [3] it was 105%; in assay [4] it was 103%; in assay [5], 93.2%; in assay [6] it was 107%. Further, the growth was 98.1% in [7] and 125% in [8].
Consider `Cc1ccc(NS(=O)(=O)c2ccc(-c3cnc(C4CC4)o3)cc2)cc1`, for which the growth in assay [1] was 17.5%; in assay [2], 12%; in [3], 37.6%; in [4], 39.9%; in assay [5], 49.7%; in assay [9] it was 15%. The growth in assay [6] is 27.3%; in assay [7] it was 39.2%; in assay [8] it was 53.9%.
Turning to `Cc1ccc(S(=O)(=O)N2CCc3ccc(O)c4c3C2Cc2ccc3c(c2-4)OCO3)cc1` (stereo not given), the growth in assay [1] is 30.6%; in [2], 52.3%; in assay [3] it was 52.3%; in assay [4], 12.7%; in assay [5] it was 26.8%; in assay [9] it was 25.9%. Moreover, the figures for the growth in [6], in assay [7] and in assay [8] were 22.1%, 35.6% and 44.4%, respectively.
Regarding `COc1ccc(-c2cc(=O)oc3c4c(ccc23)OCN(Cc2ccc(F)cc2)C4)cc1`, the growth is 64.3% in assay [1]; 42.4% in [2]; 72.2% in assay [3]; 59% in [4]; 54.9% in [5]; 3.99% (active) in assay [9]. Further, the growth in assay [6] was 61.6%; in assay [7], 73%; in [8] it was 83.4%.
With `COc1ccc(-c2nc3sccn3c2/C=C/C(=O)c2cc(OC)c(OC)c(OC)c2)cc1OC`, the growth in assay [1] is 22%; in assay [2] it was 4.2% (active); in assay [3], 28.5%; in assay [4], 10%; in assay [5], 22.6%; in [9] it was 5.76% (active). Moreover, the growth is 15.3% in assay [6], 9.65% (active) in [7] and 53.2% in assay [8].
Consider `NC(=O)c1cccc(-n2ccc3cc(NC(=O)Nc4ccc(Cl)c(Cl)c4)ccc32)n1`, for which the growth in [1] was 59.7%; in [2] it was 60.9%; in [3], 86.3%; in [4], 66.7%; in assay [5], 73.3%; in assay [9], 74.1%. For the same molecule, the figures for the growth in [6], in assay [7] and in assay [8] were 83.2%, 81.9% and 88.1%, respectively.
Turning to `CCSc1nnc2c3cc(Br)ccc3n(C)c2n1`, the growth is 96.7% in assay [1]; 104% in assay [2]; 109% in assay [3]; 101% in assay [4]; 81% in assay [5]; 103% in assay [6]. Besides, the results for the growth in assay [7] and in [8] were 96% and 123%, respectively.
For the molecule `COc1ccc(OC2=CC(=O)c3ccc(C)nc3C2=O)cc1`, the growth in assay [1] was 76.1%; in [2], 102%; in [3] it was 87.7%; in [4], 96.4%; in assay [5], 85.2%; in assay [9] it was 83.5%. The growth is 83.6% in assay [6], 75.6% in assay [7] and 93.5% in assay [8].
With `Cc1nc(NC(=O)COc2cccc(/C=C3\COc4ccccc4C3=O)c2)sc1C`, the growth is -63.8% (active) in [1]; -100% (active) in assay [2]; 54.2% in [10]; -100% (active) in assay [4]; -81.8% (active) in assay [9]; -18.9% (active) in [6]. The values for the growth in assay [7] and in assay [8] were -94.3% (active) and -61.2% (active), respectively.
For `O=C(c1ccccc1)C(Br)C(Br)c1cccc([N+](=O)[O-])c1` (stereo not given), the growth in assay [1] was -26.6% (active); in [2], -42.4% (active); in assay [3] it was 82.4%; in assay [4] it was 17.7%; in assay [5], 67.4%; in [9] it was 77.1%. For the same molecule, the figures for the growth in [6], in assay [7] and in assay [8] were 81.4%, -79.4% (active) and 63.6%, respectively.
Regarding `CCOC(=O)c1c(Cl)c2c(n1Cc1cc(OC)cc(OC)c1)-c1oncc1CCC2`, the growth in assay [1] is 21.5%; in [2] it was 3.92% (active); in [3], 55.8%; in assay [4] it was 33.2%; in assay [5], 23.4%; in assay [9] it was 17.7%. Also, the growth in assay [6] is 28.5%; in [7], 43.7%; in assay [8], 40.7%.
Consider `CCC(=O)Nc1nnc(Cc2ccc(OC)c(OC)c2)s1`, for which the growth in assay [1] was 31.7%; in [2] it was -46.9% (active); in assay [3] it was 2.39% (active); in [4], -52.9% (active); in assay [5], 9.29% (active); in assay [9] it was 46.6%. In addition, the values for the growth in assay [6], in [7] and in assay [8] were -3.8% (active), 15.6% and -97.7% (active), respectively.
Turning to `Cc1nc2cc(Nc3nc(Nc4ccc(F)cc4)nc(N4CCCC4)n3)ccc2n1Cc1ccccc1`, the growth in assay [1] is -33.4% (active); in [2], -76.1% (active); in assay [3], 33.6%; in assay [4], -70.9% (active); in assay [9] it was -53.4% (active); in [7], -86% (active). Also, the growth in assay [8] was -10.6% (active).
As for `COc1ccc(NC(=O)c2ccc3c(c2)nc(-c2ccc(Cl)cc2)n3-c2cc(C(C)(C)C)[nH]n2)cc1`, the growth in assay [1] was 82.6%; in [10] it was 77.8%; in assay [3], 82.6%; in assay [4], 83.3%; in assay [5] it was 68.1%; in [9], 70.7%. The growth in [6] is 79.6%; in assay [8], 95.4%.
For `C=C1CC[C@@H]2[C@@](C)(CCC[C@]2(C)C(=O)O)[C@@H]1CC[C@H](CO)CCO`, the growth in assay [1] was 108%; in [10], 94.8%; in [3], 101%; in [4] it was 102%; in [5] it was 99.7%; in [6] it was 99.2%. The growth was 99.1% in assay [7] and 105% in [8].
For the molecule `CC(C)(C)[Si](C)(C)OC1[C@@H](CNC(=O)NC(=O)CCl)O[C@@H](n2cnc3c(N)ncnc32)[C@H]1O[Si](C)(C)C(C)(C)C` (stereo not given in full), the growth in [1] is -72.8% (active); in [10], 50%; in [4], -81% (active); in assay [5] it was -83% (active); in [6], -75% (active); in [7] it was -91.3% (active). Besides, the growth in assay [8] is -14.4% (active).
In the case of `O=[N+]([O-])c1cc2c(cc1Br)-c1ccccc1C2`, the growth was 45.3% in assay [1]; 86.5% in [10]; 98.5% in assay [4]; 91.8% in [5]; 82% in [6]; 88.8% in [7].
As to `Nc1cc(Br)c(-c2nnc(CCC(=O)c3nc4ccccc4[nH]3)o2)c(Br)c1`, the growth was 104% in [1]; 58.9% in [10]; 85.5% in assay [3]; 68.2% in assay [4]; 74.9% in assay [5]; 47.7% in assay [9]. Besides, the growth was 55.6% in assay [6], 44.7% in assay [7] and 65.4% in assay [8].
For the molecule `CC(=O)Nc1ccccc1-c1n[nH]c(=O)[nH]c1=O`, the growth in assay [1] is 102%; in [10], 90.3%; in assay [4] it was 101%; in assay [5], 99.4%; in assay [6], 103%; in [7], 97.8%. Further, in assay [8], the growth is 104%.
Consider `O=c1[nH]c(=O)n(Cc2ccc(F)cc2)cc1F`, for which the growth in [1] was 99.5% [50 µM]; in [10], 104% [50 µM]; in assay [3], 100% [50 µM]; in [4], 98.7% [50 µM]; in assay [5], 107% [50 µM]; in [9], 104% [50 µM]. Moreover, the growth is 101% [50 µM] in assay [6], 96.4% [50 µM] in [7] and 109% [50 µM] in assay [8].
With `CC(C)(C)[Si](C)(C)OC1[C@@H](COC(=O)NC(=O)CCl)O[C@@H](n2cnc3c(N)ncnc32)[C@H]1O[Si](C)(C)C(C)(C)C` (stereo not given in full), the growth is 11.8% in assay [1]; 101% in [10]; 53.2% in assay [4]; -59.9% (active) in assay [5]; 75.2% in assay [6]; -94% (active) in assay [7]. In assay [8], the growth was 71.8%.
As to `COc1cc(C2C3=C(COC3=O)N(CCO)c3cc4c(cc32)OCO4)cc(OC)c1O` (stereo not given), the growth in [1] is 44.8%; in assay [10], -11.3% (active); in [3] it was 41.5%; in [4], 21.4%; in assay [5] it was 29.5%; in assay [9] it was 29.3%. In addition, the values for the growth in assay [6], in assay [7] and in [8] were 26.2%, 40.1% and 59.5%, respectively.
Regarding `C=C[C@H]1C[C@@H]2C[C@@H]3[C@H]4C/C=C\C(=O)NCCCC5NC(=O)C(=C(O)/C=C/[C@@H]4CC(=O)[C@H]3[C@@H]2[C@H]1C)C5=O` (stereo not given in full), the growth was -76.2% (active) in assay [1]; -85.4% (active) in [10]; -74% (active) in assay [3]; -96.4% (active) in [4]; -82.5% (active) in assay [5]; -95.3% (active) in assay [9]. In addition, the growth in assay [6] was -75.8% (active); in [7], -47.2% (active); in [8], -78% (active).
Consider `COc1cccc(C2C3=C(COC3=O)N(CCO)c3cc4c(cc32)OCO4)c1` (stereo not given), for which the growth in [1] was 18.2%; in [10], -19.9% (active); in [3], 25.6%; in assay [4] it was 18.2%; in assay [5] it was 32.4%; in assay [9], 30.8%. The growth in [6] was 18.3%; in assay [7] it was 53.8%; in assay [8] it was 50.5%.
Consider `O=C(O)C[C@H](O)C[C@H](O)/C=C/c1c(C2CC2)nc2ccccc2c1-c1ccc(F)cc1`, for which the growth in [1] was 46.5%; in assay [10] it was 103%; in assay [3] it was 74.9%; in [4] it was 42.8%; in [5], 26.9%; in assay [9] it was 67.6%. Besides, the values for the growth in assay [6], in [7] and in [8] were 19.5%, 34.5% and 113%, respectively.
Consider `Cc1nc2nc(C(F)(F)F)[nH]c2nc1C`, for which the growth in assay [1] is 111%; in assay [10] it was 85.1%; in assay [4], 102%; in assay [5], 104%; in assay [6] it was 102%; in assay [7] it was 98.6%. Further, the growth in assay [8] was 102%.
In the case of `C[C@@H](Oc1cc(-c2cnn(C3CC4(CCNCC4)C3)c2)cnc1N)c1c(F)ccc(Cl)c1Cl`, the growth is 1.76% (active) in assay [1]; -3.45% (active) in assay [10]; 61.6% in assay [3]; 12.1% in [4]; 6.2% (active) in assay [5]; -88.1% (active) in assay [6]. For the same molecule, the growth was -85.8% (active) in assay [7] and -83.4% (active) in assay [8].
Consider `Cc1c(C)n(CC(O)CNC2CCCCC2C)c2ccccc12` (stereo not given), for which the growth in assay [1] was -16.2% (active); in [10], -38.7% (active); in [3], 62%; in assay [4], -52.1% (active); in assay [5], -24% (active); in [9], -86.2% (active). For the same molecule, the growth in assay [6] was -84.7% (active); in assay [7] it was -83.1% (active); in [8], -85.2% (active).
In the case of `CN1CCN(c2nc(-c3ccncc3)nc3sc4c(c23)CCCCCC4)CC1`, the growth was 76.5% in assay [1]; 14.5% in assay [10]; 63.5% in [4]; 61.9% in assay [5]; 86.6% in assay [6]; 64.9% in assay [7]. For the same molecule, the growth in assay [8] was 83.5%.
